Measurements reported in PubChem BioAssay (NCI).
About 83,000 compounds went through this panel and 20% of them were active in at least one assay; those are over-represented in the sample as a whole.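 Method: cells in 96-well plates; compound added at one concentration; 48 h incubation; percent growth measured; values under 10 scored active.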 Values without a mark were called inactive. Active and inactive are the calls of the source.

system: NCI/ADR-RES ovarian; assay: NCI-60 one-dose screen, 48 h (100 = growth as untreated, 0 = no growth, -100 = all killed); settings: 10 µM unless noted
Experimental: Growth inhibition of the NCI/ADR-RES human […] tumor cell line is measured as a screen for anti-cancer activity. Cells are grown in 96 well plates and exposed to the test compound for 48 hours. Compounds are tested at a single concentration, which is 10^-5 M for most compounds. The reported endpoint is percent growth (GI% or GIPRCNT), where numbers from 0 - 100% represent growth inhibition, and numbers from -100% - 0 represent cell death. For example, a value of 40 represents 60% growth inhibition. A value of 0 means no net growth occurred over the course of the experiment. A value of -40 indicates 40% of cells at the beginning of the experiment died by the end of the experiment. A value of -100 means all cells are dead at the end of the experiment.
NCI-60 Human Tumor Cell Lines Screen was performed using the standard one-dose NCI protocol, which is described in more detail at https://dtp.cancer.gov/discovery_development/nci-60/default.htm.
Compounds with GIPRCNT values below 10 were considered active. Activity score was based on GIPRCNT using the following formula: […]
Score is 0 for GIPRCNT values of 100 or above, 50 for GIPRCNT values of 0, and 100 for GIPRCNT values of -100.

| Compound | growth |
| --- | --- |
| NC(=N\N=C/Cc1ccccc1)/C(N)=N\N=C\Cc1ccccc1 | 103% |
| [N-]=[N+]=NCc1cccc(/C(O)=C/C(=O)C(=O)O)c1 | 78.6% |
| Cc1cc(C)nc(NS(=O)(=O)c2ccc(Nc3nc4nc(SCc5ccccc5)nc(-c5ccc(O)cc5)c4c(=O)[nH]3)cc2)n1 | 97.3% |
| c1ccc(CN=C(NCc2ccccc2)NCc2ccccc2)cc1 | 86% |
| CC(C)Cn1cnc2c(NCn3nc(-c4cc(Cl)cc(Cl)c4Cl)n(/N=C/c4ccc(Cl)cc4)c3=S)nc3ccccc3c21 | 56.3% |
| C=C1CCC2C3(C)COC(c4ccccc4)OC3CCC2(C)C1C/C=C1/C(=O)OCC1OC(C)=O (stereo not given) | 61.3% |
| C[C@H]1O[C@@H](O[C@H]2[C@@H](O)C[C@H](O[C@H]3[C@@H](O)C[C@H](O[C@H]4CC[C@]5(C)C6C[C@@H](O)[C@]7(C)[C@@H](C8=CC(=O)OC8)CC[C@]7(O)C6CC[C@@H]5C4)O[C@@H]3C)O[C@@H]2C)C[C@H](O)[C@@H]1O (stereo not given in full) | -87.7% (active) |
| COc1ccc(-c2cc(-c3cccnc3)nc(S(=O)(=O)CC(=O)Nc3ccc(C)cc3)c2C#N)cc1OC | 86.8% |
| Nc1nc2c(nnn2Cc2ccc(Cl)c(Cl)c2)c(=O)[nH]1 | 105% |
| COc1cnc2c(c1)C(=O)c1c-2n(CCCn2ccnc2)c(=O)c2cc(F)ccc12 | -3.87% (active) |
| NS(=O)(=O)c1ccc(-n2ncc3c(NC4CCCCC4)ncnc32)cc1 | 88.6% |
| COc1cccc(C=Nc2cc(C(C)C)c(O)cc2C)c1O | 104% |
| COc1cc(C(=O)c2cc3c(cc2C)OCO3)cc(OC)c1OC | 15.3% |
| CC[N+](CCCCCCCCCC[N+](CC)(c1ccccn1)c1ccccn1)(c1ccccn1)c1ccccn1 | 63.6% |
| Nc1nc(Nc2ccccc2SSc2ccccc2Nc2nc(N)nc(-c3cccc(Cl)c3)n2)nc(-c2cccc(Cl)c2)n1 | 81.3% |
| O=C(Nc1ccc(Cl)cc1)Nc1ccccc1CNc1nc(Nc2ccc(OCCN3CCCC3)cc2)ncc1Cl | -35.9% (active) |
| Cc1csc(C#Cc2cncc(O)c2)n1 | 113% |
| CN(C)c1ccc(-n2nc3ccccc3n2)cc1 | 106% |
| c1ccc(-c2n(Cc3ccc4ccccc4c3)cc[n+]2Cc2ccc3ccccc3c2)cc1 | 82.2% |
| CCOC(=O)c1cc2oc(/C=C/c3cc(=O)c4cc(Cl)ccc4o3)cc2[nH]1 | 93.6% |

| Compound | growth |
| --- | --- |
| Cc1cnc2nc(-c3ccc(N(C)C)cc3)cn2c1 | 85.9% |
| O=C1C2C(C(=O)N1CC[Se][Se]CCN1C(=O)C3C(C1=O)[C@H]1C=C[C@@H]3C1)[C@H]1C=C[C@@H]2C1 (stereo not given in full) | -10.9% (active) |
| NC(=O)c1cc(Br)cc(Br)c1NS(=O)(=O)c1ccccc1 | 103% |
| COc1cc(/C=N/NC(=O)c2ccc(C(F)(F)F)nc2Nc2cc(Cl)ccc2C)cc(OC)c1OC | 98.3% |
| N#Cc1c(-c2ccccc2)cc(-c2ccccc2)n(CCCC(=O)O)c1=O | 99.8% |
| COc1ccc2c(=O)c(OC)c(-c3cc(OC)c(OC)c(OC)c3)oc2c1 | 83.9% |
| Cn1cnc([N+](=O)[O-])c1Sc1nc(N)nc2nc[nH]c12 | 32.4% |
| COc1ccc(N2CCN(CC(=O)N3CCN(c4nnc(-c5ccccc5)c(-c5ccccc5)n4)CC3)CC2)cc1 | 49.9% |
| O=C(N/N=C/c1cccc(O)c1)c1ccc(C(F)(F)F)nc1Nc1cccc(C(F)(F)F)c1 | 13.6% |
| C/C(=C\CCc1ccoc1)CC/C=C(\C)CCCNc1ccc(F)cc1 | 98.1% |
| CCCCCCCCCCNCCSS(=O)(=O)O | 83.7% |
| CCCCCCCCCCCCC1CCCC(C)C1 (stereo not given) | 95.3% |
| CCC(=O)Nc1cc2c(cc1Cl)-c1ccccc1C2 | 90.1% |
| Cc1nn(-c2ccccc2)c2nc(N)c(C3=NCCO3)nc12 | 101% |
| O=C(CNc1ccc2c(c1)C(=O)c1ccccc1C2=O)Nc1ccc2c(c1)C(=O)c1ccccc1C2=O | -40% (active) |
| OC(c1cc(-c2cccc(Cl)c2)nc2ccccc12)C1CCCCN1 (stereo not given) | -29.4% (active) |
| O=Nc1c2cccnc2n2nnc3ccc(Cl)cc3c12 | 54.8% |
| C/C(=C\CCc1ccoc1)CC/C=C(\C)CCCC1COC(=O)C1 (stereo not given) | 101% |
| N#Cc1c(-c2ccc(F)cc2)n2c(nc1=O)SC(=O)C2=O | 94.5% |
| c1ccc(COc2ccc(Nc3ncnc4c3cnn4-c3ccccc3)cc2)cc1 | 107% |
